Data on eight sequences can be found in the supplement of paper PMC6555819.

Assay in all cases: PBM binding z-score (relative to random genomic background probes); higher = stronger binding; sequences stand for … in GC…GCGATTGACAGCGTAGAATGAAGG
Assay [1] relates to PPARg:RXRa DBDmut IVT, anti-RXR (DBD mutation: RXRa K156A/R161A, NR concentration 270 nM, RXRa partner concentration 90 nM). The procedure, abridged: (§1)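 Each nuclear receptor dimer, without ligand, was incubated for 1 h on custom Agilent 4×180K protein-binding microarrays. Binding was detected with antibodies against each partner (one per run), and scanned fluorescence was regression-normalized. The binding z-scores are referenced to random human genomic background probes.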

Assay [2] deals with PPARg:RXRa IVT, anti-PPARg (NR concentration 270 nM, RXRa partner concentration 90 nM). Put shortly: as §1
Assay [3] concerns PPARg DBDmut:RXRa IVT, anti-PPARg (DBD mutation: PPARg1 K132A/R137A, NR concentration 270 nM, RXRa partner concentration 90 nM). The procedure, abridged: as §1
Assay [4] deals with PPARg DBDmut IVT, anti-PPARg (DBD mutation: PPARg1 K132A/R137A, NR concentration 270 nM). The procedure, abridged:
as §1

In assay [5] the test system is PPARg homodimer (NR concentration 180 nM). Put shortly:
as §1

The test system of assay [6] is PXR:RXRa (NR concentration 270 nM, RXRa partner concentration 90 nM). The procedure, abridged: as §1
Assay [7] concerns PXR homodimer (NR concentration 270 nM). The procedure, abridged: as §1
The test system of assay [8] is RARa:RXR (NR concentration 270 nM, RXRa partner concentration 90 nM). Put shortly: as §1
The subject of assay [9] is RARa homodimer (NR concentration 270 nM). The procedure, abridged: as §1
The test system of assay [10] is RARb:RXRa (NR concentration 270 nM, RXRa partner concentration 90 nM). The procedure, abridged:
as §1

Assay [11] has as its system RARb homodimer (NR concentration 270 nM). Put shortly: as §1
Assay [12] relates to RARg:RXRa (NR concentration 270 nM, RXRa partner concentration 90 nM). Put shortly:
as §1

Assay [13] deals with RARg homodimer (NR concentration 270 nM). Put shortly:
as §1

In assay [14] the test system is RXRa DBDmut IVT, anti-RXR (DBD mutation: RXRa K156A/R161A, NR concentration 90 nM). Put shortly:
as §1

For assay [15], the system named is RXRa homodimer (NR concentration 180 nM). Put shortly: as §1
For assay [16], the system named is THRa:RXRa (NR concentration 90 nM, RXRa partner concentration 90 nM). The procedure, abridged:
as §1

Assay [17] has as its system THRa homodimer (NR concentration 90 nM). The procedure, abridged:
as §1

In assay [18] the test system is VDR homodimer (NR concentration 270 nM). The procedure, abridged:
as §1

Take ACTATTAGTTGAGACGAGGGCAACCCATAGGTTG: the PBM binding z-score in assay [1] turned out to be 0.0223; in assay [2] it was 0.455; in assay [3] it was 0.5; in [4], 0.77; in assay [5] it was 0.831; in [6], 1.31. Besides, the PBM binding z-score in [7] worked out at 0.412; in assay [8] it was 0.966; in [9] it was 0.536; in [10], 1.07; in assay [11] it was 1.45; in [12] it was 0.739. The PBM binding z-score in assay [13] was found to be 0.903; in [14] it was 0.366; in [15], 0.748; in assay [16], 2.42; in assay [17], 0.54; in assay [18] it was 0.783.

For the sequence TCCTATAGGTAAATGCTAGGTGAAAGTCCGATCT, the PBM binding z-score in assay [1] was 2.2; in [2] it was 1.3; in [3], 0.193; in assay [4], 0.879; in [5], -0.495; in [6], 0.0422. For the same sequence, the PBM binding z-score in [7] was -0.266; in assay [8], 0.694; in assay [9], 0.208; in assay [10], 0.523; in [11], 0.372; in assay [12], 0.374. Moreover, the PBM binding z-score is 0.00496 in assay [13]; 1.14 in assay [14]; 0.554 in [15]; 1.55 in assay [16]; 0.305 in assay [17]; -0.299 in assay [18].

For the sequence CAGCCTAGGTCAGGTCCAGTATAGGAGGAACGTT, the PBM binding z-score was 1.02 in assay [1]; 0.846 in [2]; -0.384 in assay [3]; -1.31 in [4]; 0.577 in assay [5]; 0.126 in assay [6]. Further, the PBM binding z-score in [7] is -0.567; in assay [8] it was 0.528; in [9], -0.0442; in assay [10] it was 3; in [11] it was 1.98; in [12], 2.25. The PBM binding z-score in assay [13] was 3.33; in [14] it was -0.0428; in assay [15], 1.14; in assay [16] it was 1.68; in [17], 0.525; in assay [18] it was 0.207.

For the sequence ATATGTAGGCTAGCTGGGGTCATTCAGACTAGGC, the PBM binding z-score amounted to 4.55 in assay [1]; 3.66 in assay [2]; 1.11 in assay [3]; 0.266 in assay [4]; 1.81 in assay [5]; 5.32 in [6]. Moreover, the PBM binding z-score was 2.19 in assay [7]; 5.28 in [8]; 0.344 in assay [9]; 2.28 in [10]; 3.02 in assay [11]; 3.59 in assay [12]. Besides, the PBM binding z-score in [13] came to 1.99; in assay [14], 1.43; in assay [15], 4.96; in assay [16], 4.2; in [17] it was 2.76; in assay [18], 3.63.

GCGACAGGGGCAAAGCAGGTTACCATAAGGTTGG: the PBM binding z-score is 0.177 in [1]; 0.684 in [2]; -0.131 in assay [3]; -0.736 in [4]; 0.212 in assay [5]; 0.934 in assay [6]. Further, the PBM binding z-score in [7] was -0.112; in assay [8] it was 1.19; in assay [9] it was -0.459; in [10], 1.47; in assay [11], 1.21; in assay [12] it was 1.06. For the same sequence, the PBM binding z-score was determined as 0.918 in [13]; 0.664 in assay [14]; 1.06 in assay [15]; 3.83 in assay [16]; 0.135 in assay [17]; 0.281 in [18].

CAAACTAGGTCACCGGAAGGTCCAAGTCCGCATG: the PBM binding z-score came out at 8.74 in [1]; 8.78 in assay [2]; 2.63 in assay [3]; 2.9 in assay [4]; 2.36 in assay [5]; 2.43 in [6]. In addition, the PBM binding z-score is -0.0607 in assay [7]; 3.18 in assay [8]; 1.11 in [9]; 4.39 in assay [10]; 3.77 in assay [11]; 5.27 in assay [12]. Further, the PBM binding z-score in assay [13] turned out to be 5.86; in assay [14], 1.82; in [15] it was 3.81; in assay [16], 3.59; in assay [17] it was 2.3; in assay [18] it was 1.68.

As to ATACCAAGGTGATCGTAAGGTCGTTGATACTAAC, the PBM binding z-score in assay [1] was determined as 0.558; in assay [2], 1.51; in [3], 0.685; in assay [4] it was 0.646; in assay [5] it was 0.753; in [6], 2.81. In addition, the PBM binding z-score in assay [7] came to 1.42; in assay [8], 2.19; in assay [9], 0.841; in assay [10], 1.55; in assay [11], 2.01; in [12], 2.35. Moreover, the PBM binding z-score in assay [13] came to 0.817; in [14], 0.559; in [15], 1.68; in [16], 3.44; in [17], 3.08; in [18], 2.23.

Turning to GCTTGCAGATCAAGGTTAAGAAAGACTAAGCTAA, the PBM binding z-score in [1] is 0.163; in assay [2], 0.227; in [3] it was -0.556; in assay [4], -0.251; in assay [5], -0.687; in assay [6], 0.18. Further, the PBM binding z-score in [7] was -0.42; in assay [8], 0.588; in assay [9] it was -0.293; in assay [10], 0.686; in assay [11], -0.0263; in assay [12], 0.321. Moreover, the PBM binding z-score is 0.141 in assay [13]; -0.00088 in assay [14]; 0.55 in assay [15]; 1.16 in assay [16]; -0.514 in assay [17]; -0.323 in assay [18].
